A number with no mark means an inactive call. Unless noted, calls come from the whole dose curve.
Potency is the fitted concentration of half-maximal effect.

For the first assay, the target named is Glucocorticoid receptor (Homo sapiens) (UniProt P04150). Description: GR-GFP Redistribution (AID 450;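 active = compounds whose dose series gives a full or clear partial fitted curve of increased nuclear translocation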). The following applies: U2OS GR-GFP nuclear translocation, laser cytometry, 2 h.
Sequence of Glucocorticoid receptor (Homo sapiens) (P04150 whole entry, looked up): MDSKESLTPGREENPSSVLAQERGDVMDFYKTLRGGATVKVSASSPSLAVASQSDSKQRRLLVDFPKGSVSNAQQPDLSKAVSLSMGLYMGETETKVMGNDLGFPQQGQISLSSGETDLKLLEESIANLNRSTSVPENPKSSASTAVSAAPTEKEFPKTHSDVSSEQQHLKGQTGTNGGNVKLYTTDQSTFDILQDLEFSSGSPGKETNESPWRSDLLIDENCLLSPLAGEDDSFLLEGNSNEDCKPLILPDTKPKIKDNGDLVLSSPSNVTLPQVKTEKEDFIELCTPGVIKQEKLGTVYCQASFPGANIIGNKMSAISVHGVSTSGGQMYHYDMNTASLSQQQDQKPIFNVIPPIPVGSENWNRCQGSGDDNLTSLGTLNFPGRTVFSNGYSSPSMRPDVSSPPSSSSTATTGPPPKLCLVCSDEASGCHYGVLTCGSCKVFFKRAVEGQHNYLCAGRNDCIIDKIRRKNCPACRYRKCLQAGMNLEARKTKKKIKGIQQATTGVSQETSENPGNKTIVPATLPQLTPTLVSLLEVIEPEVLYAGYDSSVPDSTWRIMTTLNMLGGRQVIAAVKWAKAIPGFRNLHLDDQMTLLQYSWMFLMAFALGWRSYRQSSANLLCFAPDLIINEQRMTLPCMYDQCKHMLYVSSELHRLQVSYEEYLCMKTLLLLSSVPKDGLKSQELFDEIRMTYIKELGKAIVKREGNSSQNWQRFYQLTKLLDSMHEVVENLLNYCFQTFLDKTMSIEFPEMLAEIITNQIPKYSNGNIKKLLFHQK
Consider `N=C(N)SCCN`, for which the Potency was greater than 46 µM. As for `COc1cc2c(CCNC(C)=O)c[nH]c2cc1O`, the Potency was greater than 46 µM. Same read-out and setting: under `Cc1nc(N=Nc2cc(S(=O)(=O)O)c3cc([N+](=O)[O-])cc(S(=O)(=O)O)c3c2)c(COP(=O)(O)O)c(C=O)c1O` stands greater than 46 µM. Still for that read-out and setting: under `COc1ccccc1N1CCN(CCN(C(=O)c2ccc(F)cc2)c2ccccn2)CC1` stands greater than 46 µM; under `NC[C@@H]1O[C@H](c2ccccc2)Cc2c1ccc(O)c2O`, greater than 46 µM; under `Nc1ccc(N2C(=O)c3ccccc3C2=O)c(Cl)c1`, greater than 46 µM. On the same count and under the same terms, with `CC[C@@H]1Cc2cc(O)ccc2C2=C1c1ccc(O)cc1C[C@H]2CC` the figure was greater than 46 µM; with `Oc1cc(O)c2c(c1)O[C@H](c1ccc(O)c(O)c1)[C@@H](O)C2`, greater than 46 µM. Turning to `CC(C)(C)c1cc(/C=C(\C#N)C(N)=S)cc(C(C)(C)C)c1O`, the Potency was greater than 46 µM. The same measure, in the same setting: with `CCCc1c(-c2ccc(O)cc2)nn(-c2ccc(O)cc2)c1-c1ccc(O)cc1` the figure was greater than 46 µM; with `COc1cc(CNC(=O)CCCCCCC(C)C)ccc1O`, greater than 46 µM. Take `O=c1onc2cnc3ccccc3n12`: the Potency is greater than 46 µM. On the same count and under the same terms, with `O=C(O)c1ccccc1Nc1cccc(OCc2ccc3ccccc3n2)c1` the figure was greater than 46 µM; with `CCc1ccc2c(-c3cccc(Cl)c3)nc(=O)n(CC)c2n1`, greater than 46 µM; with `NC(=O)CNCCC(c1ccccc1)c1ccccc1`, greater than 46 µM. For `CNCCNS(=O)(=O)c1cccc2cnccc12`, the Potency is greater than 46 µM.

With `O=C1Nc2ccc(I)cc2/C1=C/c1cc(Br)c(O)c(Br)c1`, the Potency was greater than 46 µM.

On to `O=C(O)C1=CC(=C(c2ccc(O)c(C(=O)O)c2)c2ccc(O)c(C(=O)O)c2)C=CC1=O`, for which the Potency is greater than 46 µM. On the same count and under the same terms, with `CCCCOC(=O)NS(=O)(=O)c1sc(CC(C)C)cc1-c1ccc(Cn2c(CC)nc3c(C)cc(C)nc32)cc1` the figure was greater than 46 µM. Still for that read-out and setting: under `Cn1c(=O)c2[nH]c(C3CCCC3)nc2n(C)c1=O` stands greater than 46 µM.

The next assay has the same target. Kind of assay: GR-EFC Redistribution (AID 451). As to conditions: CHO-K1 GR-EFC translocation, beta-gal luminescence, 2 h. In a few lines: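 CHO-K1 cells stably expressing nuclear-localized β-gal enzyme acceptor and GR fused C-terminally to the enzyme donor fragment; ligand-driven nuclear translocation restores β-gal by complementation. Compounds titrated up to 46 uM final, 2 h at 37 °C; luminescence read.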
Take `N=C(N)SCCN`: the Potency was greater than 46 µM.

On to `CN(C)S(=O)(=O)c1ccc2c(c1)/C(=C/c1cc3c([nH]1)CCCC3)C(=O)N2`, for which the Potency was greater than 46 µM. The same measure, in the same setting: with `COc1cc2c(CCNC(C)=O)c[nH]c2cc1O` the figure was greater than 46 µM; with `Cc1nc(N=Nc2cc(S(=O)(=O)O)c3cc([N+](=O)[O-])cc(S(=O)(=O)O)c3c2)c(COP(=O)(O)O)c(C=O)c1O`, greater than 46 µM; with `Cn1c(=O)[nH]c2ncn(C)c2c1=O`, greater than 46 µM. Same read-out and setting: under `COc1ccccc1N1CCN(CCN(C(=O)c2ccc(F)cc2)c2ccccn2)CC1` stands greater than 46 µM; under `NC[C@@H]1O[C@H](c2ccccc2)Cc2c1ccc(O)c2O`, greater than 46 µM; under `Nc1ccc(N2C(=O)c3ccccc3C2=O)c(Cl)c1`, greater than 46 µM.

Regarding `CC[C@@H]1Cc2cc(O)ccc2C2=C1c1ccc(O)cc1C[C@H]2CC`, the Potency was greater than 46 µM.

For the compound `Oc1cc(O)c2c(c1)O[C@H](c1ccc(O)c(O)c1)[C@@H](O)C2`, the Potency is greater than 46 µM. For `CC(C)(C)c1cc(/C=C(\C#N)C(N)=S)cc(C(C)(C)C)c1O`, the Potency is greater than 46 µM. Still for that read-out and setting: under `CC(C)Cn1c(=O)n(C)c(=O)c2[nH]cnc21` stands greater than 46 µM. The same measure, in the same setting: under `CCCc1c(-c2ccc(O)cc2)nn(-c2ccc(O)cc2)c1-c1ccc(O)cc1` stands greater than 46 µM; under `Cn1cc(C(=O)OCC2CCN(CCNS(C)(=O)=O)CC2)c2ccccc21`, greater than 46 µM; under `N=C(N)c1ccc(N)cc1`, greater than 46 µM.

On to `COc1cc(CNC(=O)CCCCCCC(C)C)ccc1O`, for which the Potency is greater than 46 µM. On the same count and under the same terms, under `CCCCCCCCCCCCCCSCC(=O)O` stands greater than 46 µM; under `Fc1ccc(CN(C2=NCCN2)c2c(Cl)cccc2Cl)cc1`, greater than 46 µM; under `CCC(=O)N1CCN(C(=O)c2ccccc2)CC1`, greater than 46 µM.

For `O=c1onc2cnc3ccccc3n12`, the Potency was greater than 46 µM. Take `O=C(O)c1ccccc1Nc1cccc(OCc2ccc3ccccc3n2)c1`: the Potency was greater than 46 µM. On the same count and under the same terms, with `CCc1ccc2c(-c3cccc(Cl)c3)nc(=O)n(CC)c2n1` the figure was greater than 46 µM; with `NC(=O)CNCCC(c1ccccc1)c1ccccc1`, greater than 46 µM. Same read-out and setting: with `NC1(C(=O)O)CCCCC1` the figure was greater than 46 µM.

The values above are taken from PubChem BioAssay (NCATS).
